# Screening results as filed in PubChem BioAssay.
# Shown are actives, neighbours in structure and some others; about 1.5% of the full set was active somewhere.
# RAD52 anneal inh = RAD52 (human) annealing inhibition; inhibition, % at 18.7 µM; AID 651710; actives 0.46% (n = 360,000); recombinant RAD52 DNA annealing, FRET fluorescence;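 active = every replicate showing at least 50% inhibition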
# N-glyco inh = blocks N-linked glycosylation in D54 reporter cells | D54 ERlucT glycosylation luciferase reporter, 24 h; percent of 100 nM tunicamycin response | reporter increase, % at 12.5 µM | actives 0.23% (n = 360,000);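 active = mean luciferase reporter signal, scaled so untreated is 0 and the glycosylation-blocking control 100, at or above a set limit in every replicate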;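 also: luciferase carries N-glycosylation sites so blocking glycosylation raises the light; 0% = median of neutral control wells and 100% = median of 100 nM tunicamycin wells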
# dFosB activator = mouse delta FosB homodimer activation; P13346; purified delta FosB, TAMRA-CDK5 oligo fluorescence polarization; percent of positive-control signal above neutral wells; activation, % at 25 µM; actives 0.99% (n = 340,000); AID 493131;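 active = mean activation above about 17%, with every replicate also reaching it, limit read from the data, passing the limit was not always enough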
# CFTR F508del cor = correctors of CFTR F508del function in bronchial epithelial cells; CFBE cells, YFP halide quenching; stimulated with forskolin plus potentiator P3; % fluorescence drop versus neutral controls; activity (quench increase), % at 7.58 µM; actives 0.36% (n = 350,000);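 active = mean added fluorescence quench of at least 8% versus neutral control, with both replicates also reaching 8%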;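 also: cells transiently co-express mutant CFTR-F508del with the halide-sensitive YFP; corrector assay measuring rescue of mutant channel to the surface after 24 h compound exposure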
# PvdQ inh = blocks Pseudomonas aeruginosa PvdQ acylase activity. AID 488965. purified PvdQ acylase, fluorescence plate reader. actives 0.063% (n = 340,000). inhibition, % at 10 µM; in the data active = inhibition above about 30%, passing the limit was not always enough;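 also: 0% = vehicle neutral wells and 100% = reference inhibitor wells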
# RAD54 inh = inhibitors of human RAD54 branch migration | Q92698 | inhibition, % at 10.4 µM | AID 602329 | actives 0.14% (n = 360,000) | RAD54 Holliday junction branch migration, FAM/BHQ fluorescence;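 active = mean normalized replicate activity at least 40 and at least half of replicates scoring 40 or more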;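 also: 0% = median of neutral control wells and 100% = median of positive control wells; inhibitors cause a drop in the FAM fluorescence signal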
# Target sequence (Q92698 whole entry, looked up): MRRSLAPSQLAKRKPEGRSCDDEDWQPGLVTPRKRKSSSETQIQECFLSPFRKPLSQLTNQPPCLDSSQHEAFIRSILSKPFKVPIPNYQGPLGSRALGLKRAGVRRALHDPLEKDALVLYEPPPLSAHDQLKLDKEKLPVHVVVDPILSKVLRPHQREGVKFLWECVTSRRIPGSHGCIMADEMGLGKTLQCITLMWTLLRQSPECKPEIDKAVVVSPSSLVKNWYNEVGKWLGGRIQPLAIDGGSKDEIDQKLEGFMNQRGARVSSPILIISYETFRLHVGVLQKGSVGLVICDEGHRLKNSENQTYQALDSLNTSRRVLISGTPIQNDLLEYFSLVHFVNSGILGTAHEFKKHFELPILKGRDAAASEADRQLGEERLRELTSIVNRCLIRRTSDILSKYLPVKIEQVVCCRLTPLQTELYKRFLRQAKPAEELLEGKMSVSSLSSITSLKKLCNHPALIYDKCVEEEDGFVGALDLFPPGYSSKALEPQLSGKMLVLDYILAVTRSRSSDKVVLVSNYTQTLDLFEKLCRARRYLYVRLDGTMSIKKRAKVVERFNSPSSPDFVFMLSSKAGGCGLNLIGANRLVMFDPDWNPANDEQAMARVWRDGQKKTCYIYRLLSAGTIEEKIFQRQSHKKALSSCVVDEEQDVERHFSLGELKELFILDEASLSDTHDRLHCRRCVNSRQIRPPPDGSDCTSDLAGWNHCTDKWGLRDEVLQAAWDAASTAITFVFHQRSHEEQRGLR
# Starred values were filed as active, the others as inactive; i = inactive; / = no result shown; ! = a repeat was not active.
SMILES,RAD52 anneal inh,N-glyco inh,dFosB activator,CFTR F508del cor,PvdQ inh,RAD54 inh
Cn1cnc([N+](=O)[O-])c1Sc1ncnc2nc[nH]c12,-42,130*,-2,1,-3,3
CC(C)(C)OC(=O)[C@H](Cc1ccccc1)NC(=O)c1nc[nH]c1C(=O)N1CCc2ccccc2C1,-11,33*,-15,0,-6,-3
O=C(C[C@H]1CC[C@H](NC(=O)c2ccncc2)[C@H](CO)O1)NCC1CC1,-18,/,/,0,/,-2
Cc1cccc(-c2ccc(C3[C@@H]4CN(C(=O)Nc5ccc(F)cc5)C[C@H]3N4)cc2)c1 (stereo partly specified),60*!,/,/,-4,/,/
COC(=O)C1(C)CCCC2(C)C3CCC(C(C)C)C(CO)C3C(CO)CC12 (stereo unspecified),-13,1,/,8.0*,/,-10
OCCNc1ncnc2c1sc1nc(N3CCOCC3)c3c(c12)CCC3,34,0,-3,4,0,-12
COc1cccc2c1C(=O)c1c(O)c3c(c(O)c1C2=O)CC(O)(C(C)=O)CC3OC1CC(O)C(O)C(C)O1 (stereo unspecified),i,-3,-328,19*,9,/
COCC(=O)N1CC2(C1)CN(C(=O)Nc1ccccc1F)[C@@H](CO)c1c2c2ccc(OC)cc2n1C,/,/,/,1,/,/
Cc1ccc2nc3c(cc2c1)c(NC(=O)c1ccccn1)nn3CC(C)C,/,1,8,/,0,-5
S=c1nc[nH]c2nc[nH]c12,-8,247*,4,3,-7,-1
COCCNC(=O)c1cc2nc(-c3ccccc3)cc(C)n2n1,-7,1,-11,1,34*,/
Cc1ccc(S(=O)(=O)N(C)C[C@H]2OCCCC[C@@H](C)Oc3ccc(NS(=O)(=O)c4cccs4)cc3C(=O)N([C@@H](C)CO)C[C@H]2C)cc1,-26,/,/,-2,/,-11
COc1ccccc1CNC(=O)C[C@H]1CC[C@H](NC(C)=O)[C@@H](CO)O1,11,/,/,1,/,-5
COCC#Cc1ccc2c(c1)O[C@@H](CN(C)S(=O)(=O)c1ccc(OC)cc1)[C@H](C)CN([C@H](C)CO)S2(=O)=O,-6,/,/,2,/,1
COc1ccccc1C#Cc1ccc2c(c1)O[C@@H](CN(C)Cc1cccnc1)[C@H](C)CN([C@H](C)CO)S2(=O)=O,-3,/,/,8.2*,/,3
CO[C@@H]1CN(C)C(=O)c2cc(NC(=O)Nc3ccc(Cl)c(Cl)c3)ccc2OC[C@H](C)NC[C@@H]1C,52*,/,/,0,/,27
O=C(C[C@@H]1C[C@H]2c3cc(NC(=O)NC4CCCC4)ccc3O[C@H]2[C@@H](CO)O1)NCc1ccccn1,-7,/,/,1,/,/
C[C@H]1CN(S(=O)(=O)C(C)(C)C)[C@H](CCO)/C1=C\c1ccccc1,-4,-1,-6,0,4,-2
COC(=O)c1cc(/C=C/c2ccccc2)on1,/,1,-7,/,54*,-8
O=C(Cn1cnc2sc(-c3ccccc3)cc2c1=O)NCc1ccco1,/,-1,-4,/,4,-6
Cc1csc(NC(=O)CSc2nc3sc(C)c(C)c3c(=O)[nH]2)n1,/,0,0,/,14,-1
O=C1Nc2ccccc2Oc2cc([N+](=O)[O-])ccc21,-11,11,13,-2,-2,2
O=C(CN1CCCC(O)C1)N1c2ccccc2Sc2ccc(C(F)(F)F)cc21 (stereo unspecified),/,2,-2,/,-9,-2
O=C(O)c1cccc(NC(=O)c2ccccc2)c1,5,2,-3,3,-6,-13
COc1ccc(NC(=O)N(C)C[C@@H]2Oc3ccc(NS(=O)(=O)c4cn(C)cn4)cc3CC(=O)N([C@H](C)CO)C[C@@H]2C)cc1,-1,/,/,2,/,7
SMILES,RAD52 anneal inh,N-glyco inh,dFosB activator,CFTR F508del cor,PvdQ inh,RAD54 inh
C[C@@H]1CN([C@H](C)CO)C(=O)c2cc(-c3cccc(F)c3)cnc2O[C@@H]1CN(C)S(=O)(=O)c1cccc(F)c1,3,/,/,1,/,5
O=C1CC(c2ccc(F)cc2)CC2=C1C=Nc1ccccc1N2 (stereo unspecified),-10,-3,-13,4,-15,/
Cc1ccccc1OCC(=O)OCC(=O)NCCc1ccccc1,-19,0,-9,15*,-6,13
CCOC(=O)c1c(C)n(-c2ccc(C)cc2)c2ccc(OCC(O)CNCC3CCCO3)cc12 (stereo unspecified),/,-6,30*,/,-16,/
CC(=O)Nc1cccc(-c2ccnc3c2CC(C)(C(=O)Nc2cccc(C(C)=O)c2)O3)c1 (stereo unspecified),2,30*,/,2,/,-5
CCN(CC)c1ccc(/C=N/NC(=O)c2ccco2)c(O)c1,-27,-8,-24,35*,-17,/
CN(C)CCCN(C(=O)COc1ccc(Cl)cc1)c1nc2cc3c(cc2s1)OCO3,43,-6,39*,-2,15,23
CCOC(=O)c1c(CN2CCN(CCO)CC2)n(C)c2cc(Br)c(OC)cc12,/,3,15,/,-7,35
C[C@]1(O)CC(=O)C=C[C@H]1Nc1ccccc1,-4,44*,-2,-2,-12,-7
O=C(N/N=C/c1ccco1)c1cc(-c2ccncc2)nc2ccccc12,-10,28*,-20,4,-3,6
CC(=O)Nc1ccc(NC(=O)CSc2nnnn2-c2ccc3c(c2)OCCO3)cc1,-4,0,87*,0,-7,/
COc1cc(/C=C/C(=O)O)cc(S(=O)(=O)Nc2ccc3cn[nH]c3c2)c1OC,-17,4,-8,8.8*,-8,-14
CN(C)CCCN(C(=O)c1ccc(S(=O)(=O)N2CCCCCC2)cc1)c1nc2ccc(F)cc2s1,2,-7,0,-4,7,17
CCN1CCCC(OC(=O)c2cc(-c3ccccc3Cl)nc3ccccc23)C1 (stereo unspecified),18,-5,-1,12*,-16,/
CC=Cc1ccc2n(c1=O)C[C@H]1[C@H](CO)[C@@H](C(=O)NC3CCCCC3)N(CCC)[C@@H]21 (mixture of isomers),/,/,/,3,/,/
Cc1ccc(C)c(NC(=O)/C(C#N)=C/c2cn(CC(=O)NCc3ccco3)c3ccccc23)c1,-47,23,-7,-8,-12,/
COc1ccc(S(=O)(=O)N2CC[C@@H]3[C@@H](CO)Nc4ccc(-c5ccc(C#N)cc5)cc4[C@@H]32)cc1,10,/,/,9.7*,/,4
CC1CCN(C(=O)c2ccc3c(c2NCCO)C(=O)c2ccccc2C3=O)CC1,/,0,3,/,21,16
Cc1ccc(NC(=O)c2nc[nH]c2C(=O)NCCN(CCNC(=O)c2[nH]cnc2C(=O)Nc2ccc(C)cc2)CCNC(=O)c2[nH]cnc2C(=O)Nc2ccc(C)cc2)cc1,-7,-3,48*,1,-5,-3
CCOC(=O)c1ccc(N2Cc3ccccc3C2)cc1O,-45,-1,-11,-1,63*,4
